Bioassay records (PubChem)
KKLEB cytotox = cytotoxicity in KKLEB CF airway cells, primary screen, cytotoxicity control for CF NF-kB inhibitor project, cell-based, uHTS, fluorescence assay plates; KKLEB CF airway cells viability, ATPlite luminescence, overnight; hits give low values; cells stimulated with P. aeruginosa culture filtrate; activity change (cytotoxicity), % at 5 µM; 360,000 compounds, 0.36% hits;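 active = corrected activity change at or below -50% at 5 µM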
CF NFkB block = inhibitors of PAF-induced NF-kB signaling, primary screen, cell-based, GFP fluorescence, uHTS | KKLEB NF-kB-GFP reporter, GFP fluorescence overnight | inhibition, % at 5 µM | AID 588850, 2011 | 360,000 compounds, 0.86% hits;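 active = at least 50% inhibition at 5 µM, scaled per plate between neutral and stimulator controls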;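 also: PAF is a Pseudomonas aeruginosa culture filtrate used as stimulus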
MITF TRPM1 inh = inhibitors of MITF-dependent TRPM1 promoter reporter, primary screen, cell-based, SK-MEL-5, single point, luciferase. SK-MEL-5 TRPM1 promoter luciferase, 24 h. inhibition, % at 12.5 µM. 330,000 compounds, 0.83% hits;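 active = mean inhibition across replicates of 60% or more, whatever share of single replicates reaches that level; inconclusive = some that reach 60%, reason not given; inactive = mean inhibition across replicates below 60%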
Peg3 promoter = Peg3 promoter-driven luciferase inhibitors, primary screen, cell-based, HeLa, luciferase luminescence. HeLa PEG-Prom luciferase reporter, overnight. 360,000 compounds, 1.7% hits. inhibition, % at 20 µM;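 active = inhibition of at least 50% at 20 µM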
HIF-2a block = HIF-2a reporter inhibitors, primary screen, luminescence, 786-0 RCC cells; 786-0 RCC cells HIF-2a reporter, luciferase luminescence, overnight; inhibition, % at 18.8 µM; 360,000 compounds, 0.72% hits; AID 624352, 2012;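 active = inhibition of the luminescence signal of 40% or more relative to plate controls, in a single-dose primary screen at 18.75 µM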
Shn3 inh set2 = reduction of Shn3 3'UTR firefly luciferase signal, primary screen, Schnurri-3 inhibitor project, cell-based, Clone20 osteoblasts, set 2; Clone20 osteoblast Shn3 3'UTR firefly luciferase, 24 h; inhibition, % at 12.5 µM; 360,000 compounds, 0.52% hits;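 active = mean inhibition of at least 75% with every replicate also reaching 75%; inconclusive = mean inhibition at least 75% but some replicate below; inactive = mean inhibition below 75%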
Each line names hits and unclear results; the compound was inactive in the other large screens. A selection: hits, their analogues and other compounds. The true share with any hit is near 2.7%.

COc1ccccc1-c1ccc2c(c1)O[C@@H](CN(C)C(=O)c1ccncc1)[C@H](C)CN([C@@H](C)CO)S2(=O)=O	none (no result: MITF TRPM1 inh)
O=C(Nc1cccc(-c2cn3ccccc3n2)c1)c1cc2ccccc2oc1=O	Peg3 promoter 73
NCCCn1c(C(=O)c2cc(Cl)c(N)c(Cl)c2)c2ccc([N+](=O)[O-])cc2[n+]1[O-]	Peg3 promoter 57.3
CN(C)CCn1c(=O)n(Cc2ccccc2)c(=O)c2c3c(sc21)CCCCC3	none
CCOc1ccccc1NC(=O)CCn1ccnc1	none
CCN(CC)CCCNC(=O)c1ccc2c(Cl)c3c(nc2c1)CCCC3	Peg3 promoter 61
CC(C)c1ccc(/C=C2\SC(=S)N(CCC(=O)N3CCCCC3CCO)C2=O)cc1 (configuration not stated)	MITF TRPM1 inh 76, HIF-2a block 86
Cc1cc(C)c2oc(C(=O)N3CCN(Cc4ccccc4)CC3)cc(=O)c2c1	none
COc1ccc(CC(=O)Nc2cccc(-c3nnc(-c4cccc(C)c4)o3)c2)cc1OC	none
Cc1ccc(S(=O)(=O)N2CCN(c3ncnc4sccc34)CC2)cc1C	Shn3 inh set2 88
COC(=O)c1ccc(COC(=O)c2ccc(CS(=O)(=O)c3ccc(C)cc3)cc2)cc1	none
CC1(C)CC2(C)OC2C2(C1)N=NC(=Nc1ccccc1)O2 (configuration not stated)	Peg3 promoter 72.8 (no result: MITF TRPM1 inh)
COc1ccc(CCN(C)C(=O)c2cccc(S(=O)(=O)N3CCN(c4ccc(F)cc4)CC3)c2)cc1OC	none (no result: MITF TRPM1 inh)
CC1=CC(C)(C)Nc2ccc(Cc3ccc4c(c3)C(C)=CC(C)(C)N4)cc21	none
O=C1c2cc(Cl)ccc2-c2c(O)cc(Cl)cc21	Peg3 promoter 74.8
Cc1ccc(C(C)NC(=O)c2cc3cc(Br)ccc3oc2=N)cc1 (configuration not stated)	none
Cc1ccc(S(=O)(=O)CC2CSc3nc(N)cc(=O)n32)cc1 (configuration not stated)	none
COc1ccc(C(=O)N/N=C/c2cc(Br)ccc2O)cc1OC	MITF TRPM1 inh 65.6, Shn3 inh set2 91.4
CCOc1ccc(NC(=O)CN(C)C(=O)c2ccc3c(c2)C(=O)N(CCC(C)C)C3=O)cc1OCC	none
CN1C(=O)/C(=C\c2cc(N=Nc3ccccc3)ccc2O)SC1=S	CF NFkB block 50
CN(Cc1ccc(Cl)c(Cl)c1)C(=O)c1cccc(S(=O)(=O)N2CCN(Cc3ccccc3)CC2)c1	Shn3 inh set2 87
Cc1cccc(-c2noc(CN(C(=O)C(c3ccccc3)c3ccccc3)C(C)C)n2)c1	Shn3 inh set2 84.4 (no result: MITF TRPM1 inh)
CN(CC(=O)NCc1ccc2c(c1)OCO2)S(=O)(=O)c1ccc(Br)s1	Shn3 inh set2 94
NC(=N\N=CCc1ccccc1)/C(N)=N/N=CCc1ccccc1	none
CC1=NOC(=O)/C1=C\c1ccc(-c2ccc(Cl)cc2Cl)o1	MITF TRPM1 inh 73, Peg3 promoter 108, HIF-2a block 56
Cc1ccc(NC(=O)CCC(=O)NNC(=S)Nc2ccccc2)c(C)c1	none
c1ccc(CCNc2nc3ccccc3n3nnnc23)cc1	none
O=C(CSc1c2c(nc3cc(Cl)ccc13)CCCC2)NCCCN1CCOCC1	none
O=C(c1ccc(Cl)c(S(=O)(=O)N2CCCCCC2)c1)N1CCCCC1	none
CC(C)(C)NC(=O)C(c1ccncc1)N(Cc1cccs1)C(=O)Cn1nnc(-c2cccs2)n1 (configuration not stated)	Peg3 promoter 63
COc1ccc(-c2cc(=O)oc3cc(OC(C)C(=O)NCCCn4ccnc4)ccc23)cc1 (configuration not stated)	none
COCC(=O)N1CCC(Oc2ccc(C(=O)N(C)Cc3nccs3)cc2)CC1	none
O=[N+]([O-])c1ccc(O)c(Nc2ncnc3ccccc23)c1	none
COC(=O)[C@]1(C)N[C@H](CN(C)C(=O)Nc2ccc(Cl)cc2)[C@@H]2C(=O)N(C)C(=O)[C@@H]21	none
COC(=O)[C@@H]1C[C@]2(OC(=O)c3ccccc3)C=CC(=O)C[C@@H]2N1C(=O)OCc1ccccc1	CF NFkB block 50, MITF TRPM1 inh inconclusive, Peg3 promoter 72, HIF-2a block 91
N=C1/C(=C/c2cccn2Cc2ccc(Cl)cc2)C(=O)N=C2SC=CN12	KKLEB cytotox -50
COC(=O)c1c(NC(=S)Nc2ccc(F)cc2[N+](=O)[O-])sc2c1CCCCC2	none
